Assay [1] can be described thus: small molecules captured by biotinylated probe aFSTL3 – biochemical, small-molecule microarray, fluorescence 635/667, stem cell growth factor project, primary screen (AID 1064).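 Also: measures binding of the biotinylated anti-FSTL3 antibody to printed compounds.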 Conditions: higher = more signal.
Assay [2] can be described thus: binders from COS7 lysate, DM2A8 probe, primary screen, torsin A project, cell lysate, small-molecule microarray, fluorescence 635/667 (AID 1065). Conditions: higher = more signal, COS7 lysate expressing mutant human TOR1A.
Assay [3] is described as follows: small molecules captured by biotinylated probe aFGF2 – biochemical, small-molecule microarray, fluorescence 635/667, stem cell growth factor project, primary screen (AID 1067).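 Also: measures binding of biotinylated aFGF2 protein to printed compounds on slides; z-score merges feature fluorescence and signal-to-noise across triplicate slides.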 Conditions: higher = more signal.
The nature of assay [4]: small molecules captured by biotinylated probe aFGF10 – biochemical, small-molecule microarray, fluorescence 635/667, stem cell growth factor project, primary screen (AID 1071).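 Also: score merges 667 nm spot intensity and signal to noise from triplicate slides.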 Particulars: higher = more signal.
Assay [5] has as its target Neurogenic locus notch homolog protein 2 (Homo sapiens) (UniProt Q04721). Nature of the assay: small molecules binding Notch2 protein – biochemical, small-molecule microarray, 635 nm fluorescence, stem cell growth factors, primary screen (AID 1073). Particulars: higher = more signal.
In assay [6] the target is Pro-neuregulin-1, membrane-bound isoform (Homo sapiens) (UniProt Q02297). Briefly: small molecules binding neuregulin-1 protein – biochemical, small-molecule microarray, fluorescence 635/667, psychiatric disease protein project, primary screen (AID 1075).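 Also: score combines 667 nm spot fluorescence with signal to noise.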 Particulars: NRG1 binding, 635 nm fluorescence, higher = more signal.
Chain of Pro-neuregulin-1, membrane-bound isoform (Homo sapiens) (Q02297 whole entry, looked up, the tested form may be a part, canonical isoform): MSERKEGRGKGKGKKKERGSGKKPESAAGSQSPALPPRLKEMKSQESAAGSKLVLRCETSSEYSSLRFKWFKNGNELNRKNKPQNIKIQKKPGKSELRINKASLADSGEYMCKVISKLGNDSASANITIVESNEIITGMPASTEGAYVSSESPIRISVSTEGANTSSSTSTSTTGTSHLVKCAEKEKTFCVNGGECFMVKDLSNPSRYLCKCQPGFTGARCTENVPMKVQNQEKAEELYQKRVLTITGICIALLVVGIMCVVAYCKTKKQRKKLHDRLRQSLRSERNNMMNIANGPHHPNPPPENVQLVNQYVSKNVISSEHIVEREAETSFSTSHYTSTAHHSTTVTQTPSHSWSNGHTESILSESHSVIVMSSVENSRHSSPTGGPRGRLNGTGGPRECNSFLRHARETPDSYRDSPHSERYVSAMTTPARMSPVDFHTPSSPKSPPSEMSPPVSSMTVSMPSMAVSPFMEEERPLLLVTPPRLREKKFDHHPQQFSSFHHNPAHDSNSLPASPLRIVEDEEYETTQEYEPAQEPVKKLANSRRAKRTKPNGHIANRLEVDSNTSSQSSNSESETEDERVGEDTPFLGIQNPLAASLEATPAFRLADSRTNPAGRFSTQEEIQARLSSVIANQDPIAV
Assay [7] relates to Neuregulin-1 EGF-like domain. Briefly: small molecules binding NRG1 EGF domain – biochemical, small-molecule microarray, 635 nm fluorescence, primary screen (AID 1081).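 Also: binding of the protein to compounds printed on small-molecule microarray slides.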 Particulars: higher = more signal.
Assay [8] can be described thus: FRG1 expression reporter modulators in myotubes – cell-based, C2C12 myotubes, firefly/Renilla luciferase, luminescence, FRG1 inhibition for FSHD, primary screen (AID 1084). Conditions: FRG1 promoter luciferase, higher = more signal, called active from +8 up or from −8 down.
The nature of assay [9]: small molecules captured by biotinylated probe aFST – biochemical, small-molecule microarray, fluorescence 635/667, stem cell growth factor project, primary screen (AID 1086).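 Also: score merges 667 nm fluorescence with signal-to-noise of each printed compound spot.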 Conditions: higher = more signal.
Assay [10] is described as follows: binders of probe aHhip on microarray, primary screen, stem cell growth factor project, biochemical, small-molecule microarray, fluorescence 635/667 (AID 1087).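 Also: score merges spot fluorescence at 667nm with spot signal to noise ratio.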 Particulars: higher = more signal.
Assay [11] concerns PRMT1 (protein arginine N-methyltransferase 1). Nature of the assay: small molecules binding arginine methyltransferase PRMT1 – biochemical, small-molecule microarray, 635 nm fluorescence, primary screen (AID 1088).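 Also: binding of Prmt1 protein to compounds spotted on small-molecule microarray slides.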 Particulars: higher = more signal.
Assay [12] can be described thus: growth effects on S. cerevisiae YJM789 – YJM789 clinical isolate, OD600, 24 h, basal, primary screen (AID 1089).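 Also: growth of clinical yeast isolate S. cerevisiae YJM 789 seeded 1000 cells per well; test concentration not given here.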 Conditions: higher = more signal, called active from +8 up or from −8 down.
Assay [13] is described as follows: S. pombe growth modifiers, basal conditions – strain 972, OD600, 24 h, no modulator, primary screen (AID 1090).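 Also: basal condition with compound alone and no growth modifier present; test concentration not given here.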 Particulars: S. pombe 972 growth, higher = more signal, called active from +8 up or from −8 down.
The nature of assay [14]: budding yeast growth modifiers under rapamycin – strain BY4716, OD600, 96 h, primary screen (AID 1091). Also: test concentration not given here. Particulars: S. cerevisiae BY4716 + rapamycin, higher = more signal, called active from +8 up or from −8 down.
Assay [15] concerns the target Torsin-1A-interacting protein 2 (Homo sapiens) (UniProt Q8NFQ8). Nature of the assay: small molecules binding lysate-expressed LULL1 – cell lysate, human LULL1 lysate, 635/667 nm fluorescence, primary screen (AID 1092).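 Also: probe is lysate of COS7 cells overexpressing human LULL1; score merges per-feature 667 nm fluorescence with signal-to-noise.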 Particulars: small-molecule microarray, hLULL1 lysate binding, 635 nm fluorescence; higher = more signal.
Assay [16] in a line: optical density change of DRC41 E. coli – strain DRC41, OD650, 24 h, E. coli filamentation project, primary screen (AID 1093).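 Also: MC1000 strain lacking acrAB efflux and sulA so SOS filamentation is blocked; test concentration not given here.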 Conditions: E. coli DRC41 growth, higher = more signal, called active from +8 up or from −8 down.
A short description of assay [17]: probe aLefty2 binding to arrayed compounds – biochemical, biotinylated probe, 635/667 nm fluorescence, primary screen (AID 1094).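 Also: score merges spot fluorescence near 667 nm with spot signal-to-noise ratio.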 Particulars: small-molecule microarray, higher = more signal.
For assay [18], the system named is Noggin (protein binding on small-molecule microarray). Briefly: small molecules binding Noggin protein – biochemical, 635/667 nm fluorescence, primary screen (AID 1095).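 Also: score merges 667 nm feature fluorescence with signal to noise over triplicate slides.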 Particulars: 635 nm fluorescence, higher = more signal.
Assay [19] deals with Neurogenic locus notch homolog protein 3 (Homo sapiens) (UniProt Q9UM47). Briefly: small molecules binding NOTCH3 protein – biochemical, 635/667 nm fluorescence, primary screen (AID 1096). Conditions: small-molecule microarray, 635 nm fluorescence, higher = more signal.
Chain of Neurogenic locus notch homolog protein 3 (Homo sapiens) (Q9UM47 whole entry, looked up): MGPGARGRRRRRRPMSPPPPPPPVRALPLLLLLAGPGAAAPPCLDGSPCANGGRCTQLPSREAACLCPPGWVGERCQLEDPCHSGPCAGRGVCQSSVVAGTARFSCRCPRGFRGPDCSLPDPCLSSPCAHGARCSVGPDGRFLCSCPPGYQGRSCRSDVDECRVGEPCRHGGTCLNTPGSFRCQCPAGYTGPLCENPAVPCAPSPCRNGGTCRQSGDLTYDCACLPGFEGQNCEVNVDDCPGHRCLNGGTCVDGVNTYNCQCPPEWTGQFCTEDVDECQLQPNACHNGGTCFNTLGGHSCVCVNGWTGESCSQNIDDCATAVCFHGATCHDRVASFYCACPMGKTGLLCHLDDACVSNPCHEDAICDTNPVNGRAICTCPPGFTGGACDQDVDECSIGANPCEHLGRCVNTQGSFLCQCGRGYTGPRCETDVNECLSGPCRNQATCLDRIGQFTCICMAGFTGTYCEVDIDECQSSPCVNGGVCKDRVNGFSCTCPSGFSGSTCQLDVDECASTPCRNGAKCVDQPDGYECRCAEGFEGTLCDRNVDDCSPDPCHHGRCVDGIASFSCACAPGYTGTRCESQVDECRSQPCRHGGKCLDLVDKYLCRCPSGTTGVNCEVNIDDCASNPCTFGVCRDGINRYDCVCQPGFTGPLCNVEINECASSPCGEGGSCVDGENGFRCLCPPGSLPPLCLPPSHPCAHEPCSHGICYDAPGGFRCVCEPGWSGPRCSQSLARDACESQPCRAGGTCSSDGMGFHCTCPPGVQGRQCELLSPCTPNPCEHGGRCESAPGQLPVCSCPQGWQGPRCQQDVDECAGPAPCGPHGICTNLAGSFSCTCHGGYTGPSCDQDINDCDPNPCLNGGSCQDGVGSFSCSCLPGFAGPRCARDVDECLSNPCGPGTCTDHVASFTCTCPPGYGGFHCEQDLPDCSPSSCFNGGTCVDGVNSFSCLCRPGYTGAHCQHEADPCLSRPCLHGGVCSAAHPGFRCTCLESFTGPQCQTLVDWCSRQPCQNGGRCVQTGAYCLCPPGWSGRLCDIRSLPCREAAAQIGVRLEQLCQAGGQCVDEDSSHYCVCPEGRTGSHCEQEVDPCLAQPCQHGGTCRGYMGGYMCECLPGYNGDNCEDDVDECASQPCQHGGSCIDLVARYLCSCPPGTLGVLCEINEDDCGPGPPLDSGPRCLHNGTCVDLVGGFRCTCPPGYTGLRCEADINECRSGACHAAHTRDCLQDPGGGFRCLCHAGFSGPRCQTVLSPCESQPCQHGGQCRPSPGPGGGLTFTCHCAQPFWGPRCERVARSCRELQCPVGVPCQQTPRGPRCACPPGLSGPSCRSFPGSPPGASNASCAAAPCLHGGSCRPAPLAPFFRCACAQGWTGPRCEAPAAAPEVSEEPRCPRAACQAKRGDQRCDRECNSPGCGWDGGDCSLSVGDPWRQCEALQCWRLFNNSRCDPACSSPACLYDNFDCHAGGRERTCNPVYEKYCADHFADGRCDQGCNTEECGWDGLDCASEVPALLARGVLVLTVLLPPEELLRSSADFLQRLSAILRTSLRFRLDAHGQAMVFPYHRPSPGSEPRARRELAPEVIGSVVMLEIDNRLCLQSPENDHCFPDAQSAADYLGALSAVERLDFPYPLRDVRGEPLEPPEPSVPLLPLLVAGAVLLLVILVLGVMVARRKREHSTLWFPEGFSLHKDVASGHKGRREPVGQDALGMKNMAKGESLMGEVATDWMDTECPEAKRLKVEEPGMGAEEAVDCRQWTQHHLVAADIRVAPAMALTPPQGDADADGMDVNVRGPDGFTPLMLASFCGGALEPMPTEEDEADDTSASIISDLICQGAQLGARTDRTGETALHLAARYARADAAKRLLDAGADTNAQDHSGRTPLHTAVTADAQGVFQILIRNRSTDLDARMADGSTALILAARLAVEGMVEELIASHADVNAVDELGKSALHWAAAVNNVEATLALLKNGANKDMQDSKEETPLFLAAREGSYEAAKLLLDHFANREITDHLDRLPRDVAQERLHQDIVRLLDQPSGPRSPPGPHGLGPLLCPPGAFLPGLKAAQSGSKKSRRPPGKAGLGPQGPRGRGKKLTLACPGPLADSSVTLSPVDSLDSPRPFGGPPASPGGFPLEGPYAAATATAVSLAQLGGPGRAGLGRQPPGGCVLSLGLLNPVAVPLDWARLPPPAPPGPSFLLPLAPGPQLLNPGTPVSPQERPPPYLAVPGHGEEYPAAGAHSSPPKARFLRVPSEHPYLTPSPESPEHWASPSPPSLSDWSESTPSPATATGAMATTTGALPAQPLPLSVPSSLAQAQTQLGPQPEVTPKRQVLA
Assay [20] is described as follows: probe aEGFR binding to arrayed compounds – biochemical, biotinylated probe, 635/667 nm fluorescence, primary screen (AID 1097).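 Also: probe is a biotinylated anti-EGFR antibody binding compounds printed on slides; score combines fluorescence near 667 nm and signal to noise of each spot.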 Conditions: small-molecule microarray, higher = more signal.

Where “and” joins values, the source holds several entries; their conditions need not be identical. Identical values can stand only once. Calls of active or inactive are those of the source.

Chain of Torsin-1A-interacting protein 2 (Homo sapiens) (Q8NFQ8 whole entry, looked up): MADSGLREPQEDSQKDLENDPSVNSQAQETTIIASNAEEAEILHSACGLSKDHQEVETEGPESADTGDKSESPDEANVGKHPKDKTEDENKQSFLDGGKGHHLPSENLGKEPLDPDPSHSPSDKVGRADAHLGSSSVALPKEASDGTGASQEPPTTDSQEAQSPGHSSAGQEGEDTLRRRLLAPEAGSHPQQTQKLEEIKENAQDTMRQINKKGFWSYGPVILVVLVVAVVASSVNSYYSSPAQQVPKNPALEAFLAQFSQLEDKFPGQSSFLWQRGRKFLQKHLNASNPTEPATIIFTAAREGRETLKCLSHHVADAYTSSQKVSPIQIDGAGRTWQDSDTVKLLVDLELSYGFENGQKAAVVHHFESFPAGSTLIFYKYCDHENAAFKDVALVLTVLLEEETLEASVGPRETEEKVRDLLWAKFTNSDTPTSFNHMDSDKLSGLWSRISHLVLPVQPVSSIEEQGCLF

As to `C=CCN(CCCCC)C(=O)C1N(CCOCCO)C(=O)C2C(C(=O)O)C3C=CC21O3` (stereo not given), the composite z-score in assay [1] is 0.555 and 0.963; in assay [2], -0.771 and -0.902; in assay [3], -0.191 and -0.283; in assay [4], -1.87; in assay [5], -0.459 and -2.05; in assay [6], 0.17 and -0.496. In addition, the composite z-score in assay [7] is 0.891 and 1.05; in assay [9] it was -0.211 and -0.726; in assay [10] it was -0.171 and -0.182; in assay [11], -1.77 and -0.751; in [15], 0.0037 and 0.198; in [17], -0.0617 and -0.142. Also, the composite z-score in assay [18] was -1.17 and -2.1; in assay [19] it was -0.574 and -1.05; in assay [20], -0.275 and -0.367. Moreover, the z-score is 0.306 (inactive) and 0.0282 (inactive) in assay [8]; 0.322 (inactive) and 0.513 (inactive) in assay [12]; 0.0056 (inactive) and 0.398 (inactive) in [13]; 0.912 (inactive) and 1.09 (inactive) in assay [14]; -0.45 (inactive) and -0.546 (inactive) in [16].

As to `C=CCN(CCCC)C(=O)C(c1cccs1)N(C(=O)/C=C\C(=O)O)c1c(Cl)cccc1CO` (stereo not given), the composite z-score in assay [1] is 1.46 and 0.323; in assay [2], -1.19 and -0.707; in assay [3] it was -0.288 and -0.203; in assay [4], -1.27 and -1.8; in assay [5] it was -1.97 and -1.39; in [6], -1.26 and -0.533. Besides, the composite z-score in [7] is -0.751 and 0.176; in assay [9], -1.94 and -0.684; in assay [10], 0.679 and -0.409; in [11] it was -0.663 and -0.538; in assay [15], 0.376 and 0.744; in assay [17] it was 0.148 and -0.235. The composite z-score in assay [18] was -1.97 and -2.53; in assay [19], -2.02 and -1.33; in assay [20] it was -0.451 and -0.328. Moreover, the z-score in assay [8] was -0.165 (inactive) and -0.332 (inactive); in assay [12], 0.135 (inactive) and 0.537 (inactive); in assay [13], -0.266 (inactive) and 1.12 (inactive); in assay [14], -0.548 (inactive) and -0.522 (inactive); in assay [16], 0.224 (inactive) and -0.174 (inactive).

Take `CC(CO)N1C(=O)[C@@H]2C3C(=O)OCCC=C[C@H]3OC23C=CCN(Cn2nnc4ccccc42)C(=O)[C@@H]13` (stereo not given in full): the composite z-score in assay [1] was 0.634 and 0.0762; in [2] it was -1.37 and 0.709; in assay [3], -0.187 and -0.0234; in assay [4], 0.0583 and 0.509; in [5], -1.7 and -0.0585; in assay [6], 1.32 and 1.91. In addition, the composite z-score in [7] was 1.5 and 1.48; in assay [9], -0.545 and -0.255; in assay [10], -0.137 and -0.228; in assay [11] it was -0.414 and 0.262; in [15], 0.145 and 3.01; in assay [17] it was -0.223 and -0.0882. The composite z-score in [18] is -1.78 and 0.0711; in assay [19], -0.391 and 0.347; in assay [20], -0.203 and -0.0828. The z-score is -0.191 (inactive) and 0.519 (inactive) in [8]; 1.52 (inactive) and -1.09 (inactive) in assay [12]; 0.102 (inactive) and -0.115 (inactive) in assay [13]; 0.73 (inactive) and -0.0895 (inactive) in assay [14]; 0.775 (inactive) and -0.175 (inactive) in assay [16].

With `C=CCN(CCCCC)C(=O)C1N(c2c(Cl)cccc2CO)C(=O)C2C(C(=O)O)C3C=CC21O3` (stereo not given), the composite z-score was 1.15 and 1.51 in assay [1]; -0.58 and -2.44 in [2]; -0.283 and -0.216 in assay [3]; -1.66 and -1.11 in assay [4]; -2.36 and -1.86 in assay [5]; -0.855 and -0.992 in assay [6]. Besides, the composite z-score in assay [7] was -0.506 and -0.277; in assay [9] it was -0.898 and -1.06; in assay [10] it was -0.169 and -0.213; in [11], 0.0842 and -0.629; in assay [15], -0.445 and -0.75; in assay [17], 0.156 and -0.0555. For the same compound, the composite z-score in [18] was -2.4 and -2.23; in assay [19], -0.676 and -0.842; in [20] it was -0.441 and -0.411. Besides, the z-score is 0.887 (inactive) and 0.699 (inactive) in assay [8]; 0.006 (inactive) and 0.769 (inactive) in assay [12]; -0.456 (inactive) and -0.0109 (inactive) in assay [13]; 0.59 (inactive) and 0.045 (inactive) in assay [14]; 0.31 (inactive) and 0.437 (inactive) in [16].
